Publication PMC7819943, “Rice protein-binding microarrays: a tool to detect cis-acting elements near promoter regions in rice”
Over roughly 68,000 sequences, “fluorescence intensity (a.u.)” has its median near 9,100; the highest 2% begin near 16,000. Only a selection was taken, and the highest values are over-represented in it overall.

What follows are sequences tested against OsWRKY34 (Oryza sativa, UniProt Q0JBA9 1-250) (assay: protein-binding microarray (RPBM); PBS, 2% BSA, 51.3 ng/ul salmon testes DNA, 50 uM zinc acetate, 200 nM TF, 25 C, 1 h; high values mean tight binding). Details: protein: recombinant; tags: N-terminal polyhistidine and DsRed monomer fusion (pET32a); label: CyDye5-dUTP incorporated in the synthesized complementary strand; 3' TTTTT single-stranded linker to array surface; dsDNA, one strand shown.
OsWRKY34, sequence (Q0JBA9 entry or part of it): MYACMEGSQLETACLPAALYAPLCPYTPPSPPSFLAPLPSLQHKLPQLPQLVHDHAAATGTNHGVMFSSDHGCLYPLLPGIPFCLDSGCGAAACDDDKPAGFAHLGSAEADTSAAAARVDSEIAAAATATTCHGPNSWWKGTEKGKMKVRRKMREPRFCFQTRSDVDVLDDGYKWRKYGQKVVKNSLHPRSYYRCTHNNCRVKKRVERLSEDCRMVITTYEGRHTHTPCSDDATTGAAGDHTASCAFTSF
Summary of the method: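 A custom Agilent array was converted to double-stranded form by primer extension with Cy5-dUTP and blocked with 2% BSA. Protein at 200 nM in PBS with 2% BSA, salmon testes DNA and 50 µM zinc acetate was applied for 1 h at 25 °C, followed by washing. The proteins were polyhistidine–DsRed N-terminal fusions of transcription factors, expressed in E. coli BL21-CodonPlus and Ni–NTA-purified. The binding signal is per-feature fluorescence intensity (arbitrary units) from an Axon 4000B scanner.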

| Sequence | binding signal |
| --- | --- |
| CTACTATACGTCGATGGGGAGGGAGGGAGGGTGGCTGTAGCGGAGTCACCTAGTGCAG | 26400 fluorescence intensity (a.u.) |
| TGCATCTCGCCTTATCCCCGCGCCGGCGCTAGGCGAATCGCGGAGTCACCTAGTGCAG | 8340 fluorescence intensity (a.u.) |
| AGCCAACCACACACAATGAACCATACCACAGTTACCACAGCGGAGTCACCTAGTGCAG | 10100 fluorescence intensity (a.u.) |
| GTGTAGGAGTAGTTAGGGTTGTTGCTTGTTGGAGGGAAAACGGAGTCACCTAGTGCAG | 9460 fluorescence intensity (a.u.) |
| AATCTACACTAATTCTTCTGGTCTACACATTAAGTTATGACGGAGTCACCTAGTGCAG | 8670 fluorescence intensity (a.u.) |
| ATAGCACCTCGAAACACCAAACTATTGCTATTAACATTTTCGGAGTCACCTAGTGCAG | 9650 fluorescence intensity (a.u.) |
| GAAGGTTGCTGTTGCTTGTTGTTGGTAGTGTCTTGTGTGCCGGAGTCACCTAGTGCAG | 9090 fluorescence intensity (a.u.) |
| ATATTGGTGGGCGCGGATTTTAATAGGTGGGCGGTGGATTCGGAGTCACCTAGTGCAG | 8430 fluorescence intensity (a.u.) |
| GCGCTCGCCGCTGCCGCAAGCTCGCCTCCGACCCCGGCCACGGAGTCACCTAGTGCAG | 9530 fluorescence intensity (a.u.) |
| ATCGGAGACTGACTGAGTGAAGGTTGGTTGGTTCACACTTCGGAGTCACCTAGTGCAG | 8750 fluorescence intensity (a.u.) |
| CAAACTTCTAATTTTTCCGTCACATCAAATGTTTGGATATCGGAGTCACCTAGTGCAG | 34900 fluorescence intensity (a.u.) |
| TAATACACTAGCCCCAATGTTTGTTTGCCTAATCTACTCTCGGAGTCACCTAGTGCAG | 9080 fluorescence intensity (a.u.) |
| GAAAATCTGTGGGAGGGGAGGGGAGGGGACGAGGGGACAGCGGAGTCACCTAGTGCAG | 19000 fluorescence intensity (a.u.) |
| GTTCTGGTTGGGATCGATTTCTTCTTCCCCTTTGTTGCTTCGGAGTCACCTAGTGCAG | 9700 fluorescence intensity (a.u.) |
| GATCAGAGATGAGGGCGGGCGGGTTGACTGGGAGAGTAGACGGAGTCACCTAGTGCAG | 20500 fluorescence intensity (a.u.) |
| TAAATGTTTAACGTTGTTGACTTTTTTAAACATGTTTGACCGGAGTCACCTAGTGCAG | 13500 fluorescence intensity (a.u.) |
| AATATATGACGCCGTTAACTTTTCGAACAACATTTGACTACGGAGTCACCTAGTGCAG | 9760 fluorescence intensity (a.u.) |
| GCTAGGGTTTTTGGGTTCACTTTGAGGCTGTTTGGTTGGTCGGAGTCACCTAGTGCAG | 15100 fluorescence intensity (a.u.) |
| AAGCTAGTCAAACCGTTGACTACCACTGTCTTTGTTGCGCCGGAGTCACCTAGTGCAG | 16800 fluorescence intensity (a.u.) |
| CTTGATTACCCCGTAGTCAGGTTTGTATGACTAAGCAACCCGGAGTCACCTAGTGCAG | 8980 fluorescence intensity (a.u.) |
| TTTCCTTTACTTTGGTGGTTCTTTTTTTTTTCTTTGTTTCCGGAGTCACCTAGTGCAG | 11400 fluorescence intensity (a.u.) |

| Sequence | binding signal |
| --- | --- |
| CGTTGACTTTTTTAAAAGTGTTTGACTGTTCGTCTTTTTTCGGAGTCACCTAGTGCAG | 30500 fluorescence intensity (a.u.) |
| CCGTGTTGTCGTTCCTCCAAATTTGTACCGTTTTCCCTCTCGGAGTCACCTAGTGCAG | 8770 fluorescence intensity (a.u.) |
| TGGCATTTTTTTTTTTGGAATTGAGCACTTGTTAATGTCACGGAGTCACCTAGTGCAG | 8110 fluorescence intensity (a.u.) |
| TCCTCCGAATCCCAATCTCTCGCAGTTCGTTCGAGGAGCTCGGAGTCACCTAGTGCAG | 8540 fluorescence intensity (a.u.) |
| GCTAGTTGTAATATACACATAATTGTTGCTTCATTTCAACCGGAGTCACCTAGTGCAG | 9790 fluorescence intensity (a.u.) |
| CTCTCTCTCTCTCTGCAGCTAGGCCATATGCATCTCTCCTCGGAGTCACCTAGTGCAG | 9070 fluorescence intensity (a.u.) |
| TTGTAAGTTAGGGACCTGTTGTATCTGATTTTTTGGTTGACGGAGTCACCTAGTGCAG | 8210 fluorescence intensity (a.u.) |
| GGGGCAAGGAAGGAAGGGGAGGGGAGGGGTTGGGGCGATGCGGAGTCACCTAGTGCAG | 25900 fluorescence intensity (a.u.) |
| CATATGTTTTGTTTTGCTTTGGGGCTTTTAGTAGTAGTTCCGGAGTCACCTAGTGCAG | 9460 fluorescence intensity (a.u.) |
| CCATTCCGCCCACTAGCTTTCTCTCTCTATTTTCTTTTTCCGGAGTCACCTAGTGCAG | 16800 fluorescence intensity (a.u.) |
| GAGCTTATAGGGTGGGTTGTGTCCATGGAGTAACTATTATCGGAGTCACCTAGTGCAG | 18600 fluorescence intensity (a.u.) |
| GAATCATGTGCTATCTCGTTAATTATCTGCTCTTTTAGCTCGGAGTCACCTAGTGCAG | 9000 fluorescence intensity (a.u.) |
| TGCCTGGCACCGTCCCCATCGCCGGCCGCCTCCGCCTCCGCGGAGTCACCTAGTGCAG | 11300 fluorescence intensity (a.u.) |
| TTGGGGAGGATTTTTTCTTTTCATTTCATAATTAATTTCCCGGAGTCACCTAGTGCAG | 11400 fluorescence intensity (a.u.) |
| GTCGGCGCCCATAGTTTTTTTCCGCAAGGGTTTTCTACGTCGGAGTCACCTAGTGCAG | 8810 fluorescence intensity (a.u.) |
| CCCACTAACTTATGGCTTTTCCCATCCGTGCTATATCCCTCGGAGTCACCTAGTGCAG | 9270 fluorescence intensity (a.u.) |
| ACCGGTGGCTTTGTTTGGTTCCACGGTCTTCAGGTTGGGACGGAGTCACCTAGTGCAG | 8130 fluorescence intensity (a.u.) |
| GGTTCTTTGTTTCCGTTTGCTTTACCATTTTTGTTCCTTTCGGAGTCACCTAGTGCAG | 10000 fluorescence intensity (a.u.) |
| AGTTTCAGTAGCCTCGCCGATCGACTTGCCACACCGCCGTCGGAGTCACCTAGTGCAG | 9260 fluorescence intensity (a.u.) |
| TTGTTACTACATTTCCTGTACTATTTTACTGTCTGATTTACGGAGTCACCTAGTGCAG | 8460 fluorescence intensity (a.u.) |
| CGCAATCCACTTTCTCTCGCCAAGTCGTCGTCCATCCGATCGGAGTCACCTAGTGCAG | 9020 fluorescence intensity (a.u.) |
